An excerpt weighted towards active compounds, which were near 18% of everything screened.
TDP1 cell CPT – DT40-hTDP1 cell growth loss with CPT; AID 686979; Potency, µM (titrated, usually from 46.2 µM), for the others: at the top dose activity change, negative = growth inhibition, hits mostly inhibitors; chicken DT40 Tdp1-/-;hTDP1 cells + 20 nM CPT, ATP luminescence, 48 h; 12% of 420,000 active; further: nearly all actives have a fitted effect of over 55% in size
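Cell growth measured by CellTiter-Glo luminescence after a minimum 48 h, 37 C compound exposure with 20 nM CPT in Tdp1-knockout DT40 cells stably expressing hTDP1, seeded 400/well; qHTS titration format.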
KAT2A inh – inhibitors of human GCN5L2 histone acetyltransferase; GCN5L2 HAT assay, ThioGlo1 CoA-SH fluorescence; Potency, µM (titrated, usually from 58.9 µM), without a hit: at the highest dose activity change, negative = inhibition, hits mostly inhibitors; 0.21% of 390,000 active
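Preincubate 20nM GCN5L2 with compound 15 min, RT → add 50uM ThioGlo1 + 75uM H3(1-25) + 70uM acetyl-CoA → read fluorescence 0 and 20 min. Primary qHTS; fluorescent artifacts likely.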
DT40 TDP1 no CPT – qHTS for Inhibitors of human tyrosyl-DNA phosphodiesterase 1 (TDP1): qHTS in cells in absence of CPT | Potency, µM (doses to about 46.2 µM), for inactives: at the highest dose activity change, negative = growth inhibition, hits mostly inhibitors | 15% of 420,000 active | DT40 Tdp1-/- hTDP1 cells, no CPT, ATP luminescence, 48 h; further: nearly all actives have a fitted effect of over 55% in size
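No-CPT arm: Tdp1-/-;hTDP1 DT40 cells (400/well) plus compounds, incubated ≥48 hr at 37 °C. Readout CellTiter-Glo luminescence.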
TDP1 block – inhibitors of human tyrosyl-DNA phosphodiesterase TDP1 | recombinant TDP1, AlphaScreen DNA substrate cleavage | Potency, µM (doses to about 130 µM), without a hit: at the top dose activity change, negative = inhibition, usual class: inhibitors | 0.28% of 350,000 active; further: nearly all actives have a fitted effect of over 40% in size
Target sequence (Q9NUW8 whole entry, looked up): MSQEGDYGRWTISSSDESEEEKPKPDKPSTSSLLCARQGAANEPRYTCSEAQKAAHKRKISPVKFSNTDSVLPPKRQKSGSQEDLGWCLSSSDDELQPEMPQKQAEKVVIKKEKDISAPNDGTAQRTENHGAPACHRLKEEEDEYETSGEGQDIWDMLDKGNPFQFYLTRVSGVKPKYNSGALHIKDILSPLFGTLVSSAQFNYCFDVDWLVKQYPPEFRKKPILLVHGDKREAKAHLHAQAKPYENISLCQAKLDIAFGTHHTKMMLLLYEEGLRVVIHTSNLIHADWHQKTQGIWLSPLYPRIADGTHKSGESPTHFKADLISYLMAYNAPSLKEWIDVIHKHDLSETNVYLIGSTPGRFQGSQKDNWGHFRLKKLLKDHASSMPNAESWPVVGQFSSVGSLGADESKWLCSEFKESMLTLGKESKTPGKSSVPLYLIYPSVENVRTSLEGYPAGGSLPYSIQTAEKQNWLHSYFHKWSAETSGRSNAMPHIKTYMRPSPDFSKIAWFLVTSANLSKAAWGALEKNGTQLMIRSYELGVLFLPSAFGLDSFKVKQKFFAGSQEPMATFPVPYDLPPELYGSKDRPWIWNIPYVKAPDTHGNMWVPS
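E. coli-derived human Tdp1, 1 nM final. Cpd preinc 15 min RT; substrate 15 nM final, 5 min RT; AS bead mix 10 ug/ml final, 10 min RT. Signal loss = tyrosine-FITC cleavage. No-enzyme wells = max signal.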
VDR inh – blocks the human vitamin D receptor. P11473. VDR-SRC2-3 peptide fluorescence polarization, 2 h. Potency, µM, without a hit: max response, negative = inhibition, usual class: inhibitors. 0.93% of 400,000 active. AID 504847
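Fluorescence polarization assay measuring small-molecule disruption of VDR binding to the coregulator peptide SRC2-3. Compounds were pin-transferred (23 nl) into the reagent mix and incubated 2 h at room temperature before reading.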
PLK1 PBD block – PLK1 (human) polo-box domain binding inhibition | P53350 | 2.8% of 360,000 active | Plk1 PBD binding of FITC phosphopeptide, fluorescence polarization | Potency, µM, without a hit: max response, negative = inhibition, most hits filed as inhibitors; further: series mostly up to about 57 µM; nearly all actives have a fitted effect of over 65% in size
* marks the source's active call; other numbers are inactive results; ? = inconclusive; . = not tested or not shown; [ ] = remark or other dose. The call rests on the fitted dose curve; in most records, active means well fitted curve in the direction sought with a large enough effect; inconclusive means small, poorly fitted or top-dose-only effect, or another doubt; inactive means no such curve, though single readings can be large; an effect the other way counts as inactive or inconclusive. On the % scale 0 is the no-effect control and ±100 the full control effect; potency means the concentration at half of the fitted maximal effect.

SMILES	TDP1 cell CPT	KAT2A inh	DT40 TDP1 no CPT	TDP1 block	VDR inh	PLK1 PBD block
Cc1ccccc1S(=O)(=O)NC(=O)C1(C)CCN1C(=O)C1(c2ccccc2)CC1 (stereo unspecified)	4%	.	0%	.	.	-4%
CCCCCCCCCCC[C@@H](C[C@@H]1OC(=O)[C@H]1CCCCCC)OC(=O)[C@H](CC(C)C)NC=O	?	-10%	18µM*	13%	2%	-6%
Cc1cccc(-c2cc3nc4c(c(N5CCC6(CC5)OCCO6)n3n2)CCCC4)c1	-30%	.	-26%	.	2%	-7%
CC(=O)Nc1cc(-c2cccc(C(=O)NCCN(C)C)c2)cn2c(-c3cccc(C(F)(F)F)c3)cnc12	?	.	?	.	.	-13%
COc1ccc([C@@H]2[C@@H](C)N(c3ccccc3)c3ccccc3C(=O)N2Cc2ccccc2)cc1	?	.	16µM*	.	.	-1%
CCCCN(C)CC(O)Cn1cc(/C=C/C(=O)c2ccc(C)cc2)c2ccccc21 (stereo unspecified)	7.3µM*	2%	9.2µM*	5%	0%	-3%
C=CCC(C)(NCc1ccccc1)c1ccc(C)cc1 (stereo unspecified)	?	-2%	?	-2%	7%	8%
O=C(NCc1ccccc1)C1=C[C@H](c2ccc(C(F)(F)F)cc2)C[C@H](OCCCCO)O1	?	.	?	.	-18%	-13%
COc1ccc(CN2C(=O)c3ccccc3NC2c2ccc(OC)c(COc3ccc(NC(C)=O)cc3)c2)cc1 (stereo unspecified)	.	.	.	0%	.	.
CCOC(=O)N1CCN(C(=O)CSc2ccc(-c3ccccc3OC)nn2)CC1	-24%	-14%	?	5%	-12%	-5%
CCOC(=O)C1=C(C(=O)OCC)N(Cc2ccccc2)CCC1=O	-15%	.	-10%	.	-25%	-29%
Cc1cc2nc(CCN(C(=S)NCC3CCCO3)C3CCCC3)[nH]c2cc1C (stereo unspecified)	?	12%	?	1%	-3%	6%
CC(C)(CO)NC(=O)c1ccc2c(c1)C(=O)c1ccccc1-2	-19%	-1%	18µM*	.	9%	-12%
CCCCN1CC(=O)N2[C@H](c3ccc(OC)cc3)[C@@H]3C(=O)N(CC)C(=O)[C@@H]3[C@]2(C)C1=O	-18%	-2%	4%	.	-3%	-6%
CC(C)C1NC(=O)[C@H](CCCCN)NC(=O)[C@@H](Cc2c[nH]c3ccccc23)NC(=O)[C@H](Cc2ccc(O)cc2)NC(=O)[C@H](C)N(C)C(=O)[C@H](Cc2ccccc2)NC1=O (stereo partly specified)	.	.	.	12%[56.1 µM]	.	.
COC(=O)C(=C/C(C)=C/c1cccs1)C(=O)OC	?	8%	?	-4%	-13%	19µM*
O=C(CSc1nc(=O)n(Cc2ccco2)c2c1CCC2)NCc1ccccc1Cl	-2%	-4%	-14%	3%	20%	.
CC1C/C(=C/c2cccn2C)C(=O)/C(=C/c2cccn2C)C1 (stereo unspecified)	23µM*	-6%	23µM*	15%	-9%	14%
COc1ccc(OCC(=O)Nc2ccccc2C(=O)N2CCCC2)cc1	-17%	-2%	-23%	5%	-10%	-10%
CCOC(=O)c1ccc(N2C(=O)c3[nH]nc(-c4ccc(C)cc4)c3C2c2cccs2)cc1 (stereo unspecified)	16µM*	-5%	16µM*	0%	-11%	.
CCOc1ccc(NC(=O)c2cc(OC)nc3ccccc23)cc1	0.52µM*	-10%	0.58µM*	.	13%	-23%
O=C1C(Cl)=C(N2CCOCC2)C(=O)N1c1cccc(Cl)c1	-24%	-3%	?	.	25µM*	-27%
CCC(CC)C(=O)Nc1ccc2nc(SCC(=O)N3CCc4ccccc43)sc2c1	4.6µM*	-7%	5.2µM*	-2%	4%	.
O=c1c(Br)c(Br)cnn1-c1ccccc1	4.1µM*	-6%	3.7µM*	-5%	-1%	-18%
COc1ccc(NC(=O)O[C@@H](C)[C@@H]2CN3CCc4c([nH]c5ccc(-c6ccc(OC)cc6)cc45)[C@@H]3C[C@@H]2N(C)C(=O)Nc2ccc(OC)cc2)cc1	?	.	13µM*	.	.	-1%
SMILES	TDP1 cell CPT	KAT2A inh	DT40 TDP1 no CPT	TDP1 block	VDR inh	PLK1 PBD block
C=CCc1ccccc1OCc1nc2ccc(C)cc2[nH]1	?	-7%	?	9%	0%	.
NC(=O)C1CCN(C(=O)CCCCCn2c(=O)[nH]c3ccsc3c2=O)CC1	1%	-5%	-1%	5%	-13%	5%
Cc1cc(C)nc(N/N=C/C2=C(O)CC(c3ccccc3)CC2=O)n1 (stereo unspecified)	.	15%	.	.	.	.
O=[N+]([O-])c1ccccc1N/N=C/c1cc2ccccc2nc1Cl	4.1µM*	2%	?	-5%	-7%	-3%
Cn1nnnc1Sc1ncnc2scc(-c3ccccc3Cl)c12	.	-1%	.	2%	-6%	.
CCNC(=O)N(C)c1c(CC)nc2ccc(C(=O)N3CCN(C(=O)c4ccco4)CC3)cn12	-3%	.	-7%	.	.	-5%
CC(CNCCCn1cnc2c(OCc3ccccc3)ncnc21)c1ccccc1 (stereo unspecified)	?	.	?	.	3%	-6%
O=C(Nc1nc2ccccc2[nH]1)c1cccc(Cl)c1	?	-16%	?	4%	6%	-10%
CC(C)C(=O)Nc1nnc(SCC(=O)NC2CCCC2)s1	2%	-4%	3%	2%	-22%	-15%
CN(C)c1ccc(/C=C2\C=Cc3cc(N)ccc32)cc1	?	.	11µM*	.	.	.
Brc1ccc(CSc2nnc3ccccn23)cc1	-6%	-7%	17%	2%	8%	-15%
COc1ccc(-c2cc(-c3ccccc3)nc(SC(C)C(=O)O)c2C#N)cc1 (stereo unspecified)	?	-5%	26µM*	4%	?	27µM*
Cc1ccc2c(CC(=O)Nc3ccc(S(=O)(=O)N4CCCC(C)C4)cc3)coc2c1 (stereo unspecified)	?	-6%	?	4%	20%	.
Cc1ccc(OCC(=O)c2cc(C)n(Cc3cccs3)c2C)c([N+](=O)[O-])n1	6.5µM*	-3%	5.8µM*	5%	-2%	-6%
CC(=O)N1CCc2c(sc3nc(SCC(C)C)n(-c4ccc(F)c(Cl)c4)c(=O)c23)C1	?	8%	?	1%	-6%	.
COc1ccc(C(C#N)=Cc2cccc(OC)c2OC)cc1	?	.	23µM*	.	.	-3%
C=CCN(c1ccccc1)S(=O)(=O)c1cccc(C(=O)O)c1	1%	-8%	-6%	4%	16%	-7%

Compound activity (PubChem BioAssay)
